Source: PubChem BioAssay AID651604 (The Scripps Research Institute Molecular Screening Center, 2012)
Out of some 1,500 compounds screened, about 1,400 (93%) were called active. No stated cut-off is given here; in the data, active means inhibition above about 9.5%; inactive means the rest. The set was probably picked from earlier hits. Not all results are given here.

Assay: PGV04 antibody small-molecule binding – biochemical, TR-FRET, distinct HIV envelope site, counter-screen for PG9 antibody binder project (AID 651604)
Settings: TR-FRET PGV04 antibody-gp120 binding, at 6.7 µM, stronger effect = higher value

| Compound | inhibition |
| --- | --- |
| Cc1cccc(Nc2nc3c(S(=O)(=O)c4ccccc4)nnn3c3ccccc23)c1C | 34.2% (active) |
| CC(=O)c1sc(NC(=O)CCCOc2ccccc2C)nc1C | 29.6% (active) |
| COc1ccc(CCNC(=O)CSc2nc(-c3ccc(OC)c(OC)c3)ccc2C#N)cc1 | 38.1% (active) |
| CC(=O)c1sc2nc(SCC(=O)N3CCCCC3)[nH]c(=O)c2c1C | 32.7% (active) |
| O=C(C1=C(O)C(=O)N(Cc2ccccc2)C1c1ccco1)c1ccco1 (stereo not drawn) | 39.4% (active) |
| COCCNC(=O)c1cc2c(Br)ccc(Br)c2nc1N | 20.9% (active) |
| S=c1[nH]c2ccccc2c2ccccc12 | 11.6% (active) |
| COc1ccc(-n2nnnc2-c2nc3ccccc3s2)cc1 | 59.6% (active) |
| CCOc1ccc2cc(C#N)c(SCC(=O)OC)nc2c1 | 65.8% (active) |
| CCOC(=O)c1c(C)[nH]c(C(=O)OCC(=O)c2ccc(OC)cc2OC)c1C | 54.4% (active) |
| CCn1nnc2cc(C(=O)Nc3ccc(C(=O)OC(C)C)cc3)ccc21 | 37% (active) |
| CCCCNC(=O)CSc1nc2n[nH]c(C)c2c(=N)n1-c1cccc(Cl)c1C | 63.2% (active) |
| Cc1cc(C)cc(NC(=O)C2CCCN(S(=O)(=O)c3ccc4[nH]c(=O)ccc4c3)C2)c1 (stereo not drawn) | 34.2% (active) |
| N#C/C=C1\Sc2ccccc2C(=O)N1CC(=O)N1CCN(S(=O)(=O)c2ccccc2)CC1 | 36.9% (active) |
| O=C1COc2ccc(C(=O)COC(=O)c3ccccc3Cl)cc2N1 | 32.6% (active) |
| COc1cccc(-n2c(SCC(=O)c3c[nH]c4ccccc34)nc3ccccc3c2=O)c1 | 32.9% (active) |
| CC1(C)Cc2ccccc2-c2[nH]c(=S)[nH]c(=O)c21 | 7.23% (inactive) |
| COCCCNc1nc2c(-c3cccc(C)c3)nnn2c2ccc(Cl)cc12 | 30.7% (active) |
| COc1ccc(-c2c(C)nn3c(N4CCC(C(=O)N5CCCCC5)CC4)cc(C)nc23)cc1OC | 12.2% (active) |
| COc1ccc(CC(=O)Nc2ccc(-c3nnc(-c4ccccc4)o3)cc2)cc1 | 24.6% (active) |
| COC(=O)C1=C(C)N(Cc2ccccc2C(F)(F)F)C(=NCc2ccc(OC)cc2)NC1c1cccc(C(F)(F)F)c1 (stereo not drawn) | 6.34% (inactive) |

| Compound | inhibition |
| --- | --- |
| O=C(Oc1ccccc1)Oc1ccc2c(c1)oc(=O)c1ccccc12 | 46.4% (active) |
| O=C(COC(=O)c1ccc2c(c1)OCCO2)NCc1ccccc1Cl | 33.7% (active) |
| COc1cccc(NS(=O)(=O)c2ccc3[nH]cc(C(=O)NCCCOC(C)C)c(=O)c3c2)c1 | 19.8% (active) |
| COc1ccc(Cl)cc1NC(=O)Cn1nc(-c2ccc(C)cc2)n(C)c1=S | 26.6% (active) |
| CCCc1nc(SCC(=O)Nc2ccc(S(=O)(=O)N(C)C)cc2)c2ccccc2n1 | 41% (active) |
| CCCOc1ccc(C2C(C(=O)c3ccc(C)o3)=C(O)C(=O)N2CCCn2ccnc2)cc1 (stereo not drawn) | 65.3% (active) |
| CCOc1cc2ccccc2cc1C(=O)Nc1ccccn1 | 16.9% (active) |
| COc1cccc(-c2ccc(C#N)c(SCC(=O)NCCc3ccc(Cl)cc3)n2)c1 | 13% (active) |
| COc1ccc(-c2csc(NC(=O)c3ccc(N4C(=O)CCC4=O)cc3)n2)cc1OC | 20.8% (active) |
| Cn1c(=S)sc2ccc3ccccc3c21 | 15.2% (active) |
| O=C(NCc1ccc(Cl)cc1)c1cc2c(nc3sccn32)s1 | 30.7% (active) |
| CC(C)OCCCNC(=O)c1cc(Sc2ccc(F)cc2)nc2ccccc12 | 28.9% (active) |
| Cc1nc2cc(NC(=O)CSc3nc4c(C)cccc4cc3C#N)ccc2s1 | 59.1% (active) |
| CCc1ccc(NC(=O)CSc2nnc(-c3cnccn3)n2Cc2ccco2)cc1 | 29.1% (active) |
| O=C(O)CCC(=O)Nc1nc2ccc([N+](=O)[O-])cc2s1 | 5.74% (inactive) |
| Cc1cc(Br)ccc1NC(=O)c1sc2ncn(CC(=O)N3CCN(c4ccccn4)CC3)c(=O)c2c1C | 15.6% (active) |
| N#Cc1ccccc1NC(=O)c1cccc(COc2ccc(Cl)cc2Cl)c1 | 24.8% (active) |
| N#Cc1c(-c2cccs2)nc(SCC(=O)c2ccc(Br)cc2)[nH]c1=O | 38.1% (active) |
| CCOc1cccc(NC(=O)Cn2nc(-c3ccc4c(c3)OCCO4)ccc2=O)c1 | 25.3% (active) |
| O=C(Nc1nnc(-c2ccccc2F)s1)c1ccccc1F | 36.9% (active) |
| CCn1c(SCC(=O)Nc2cccc(F)c2)nnc1-c1cc2cc(Br)ccc2o1 | 58.4% (active) |

| Compound | inhibition |
| --- | --- |
| Fc1cc(F)c2nc(Nc3nc4c(F)cccc4s3)sc2c1 | 15.5% (active) |
| Cc1ccc(-n2c(SCC(=O)NCCC3=CCCCC3)nc3n[nH]c(C)c3c2=N)cc1Cl | 27.8% (active) |
| COC(=O)c1ccc(NC(=S)Nc2cccc(C)n2)cc1 | 16.1% (active) |
| Cc1nc(-c2ccccc2)sc1-c1nc(-c2ccccc2)ncc1S(=O)(=O)c1ccccc1 | 11.5% (active) |
| N#Cc1ccccc1Sc1ccccc1C(=O)OCC(=O)NC1CCCCC1 | 45.7% (active) |
| O=C(Nc1cccc(S(=O)(=O)Nc2ccc(Cl)cc2)c1)c1ccc2c(c1)OCCO2 | 34.2% (active) |
| Cc1cc2c(cc1C)N1C(=O)c3cc4ccccc4cc3NC(=O)C1C(=O)N2 (stereo not drawn) | 17% (active) |
| O=C(Nc1c(Br)cc2c(c1Br)Cc1cc([N+](=O)[O-])ccc1-2)C(Cl)Cl | 79.2% (active) |
| C=CCn1c(=NC(=O)c2ccc(S(=O)(=O)N3CCCC3)cc2)sc2cc(NC(C)=O)ccc21 | 43% (active) |
| Cc1ccc(-n2ncc3c(=O)n(-c4ccc(C)c(C)c4)c(-c4ccco4)nc32)cc1 | 11.9% (active) |
| Cc1c(-c2ccccc2)nc(N)c(C#N)c1-c1cccs1 | 27.9% (active) |
| O=C(N=C1SC2CS(=O)(=O)CC2N1Cc1ccccc1)c1ccccc1 (stereo not drawn) | 46.9% (active) |
| O=C(O)CCCCCNc1ncnc2ccc(Br)cc12 | 30.4% (active) |
| N#Cc1c(N)nc2c3c(sc(=N)c2c1N)NC(=O)CC3c1ccccc1Cl (stereo not drawn) | 37% (active) |
| Cc1ccc(-c2cc(C(=O)NCc3cn(C)nc3C)c3cc(Br)ccc3n2)cc1 | 25.8% (active) |
| CC(=O)c1cc(C#N)c(SCC(=O)Nc2nccs2)nc1C | 51.4% (active) |
| Cc1nc2nc(SCC(=O)c3ccccc3)[nH]c2cc1Br | 46.9% (active) |
| C=CCn1c(=NC(=O)c2cccs2)sc2cc(NC(C)=O)ccc21 | 12.5% (active) |
| O=C1C(=O)N(CCN2CCOCC2)C(c2cccc(Cl)c2)/C1=C(/O)c1ccc2c(c1)OCO2 (stereo not drawn) | 42.7% (active) |
| CCOc1ccc(C(=O)COC(=O)c2ccc(-n3cnnn3)cc2)cc1 | 34% (active) |
| C=CCOc1cccc(C2C(C(=O)c3ccc(C)o3)=C(O)C(=O)N2CCCn2ccnc2)c1 (stereo not drawn) | 22.6% (active) |
